Most compounds without a hit are left out; they make up all but 2.2% or so of the library.
TRPM1 prom inh: MITF TRPM1 promoter inhibition in SK-MEL-5 cells; SK-MEL-5 TRPM1 promoter luciferase, 24 h; inhibition, % at 12.5 µM; hit rate 0.83% among 330,000; AID 488899;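 active means mean inhibition across replicates of 60% or more, whatever share of single replicates reaches that level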
Shn3 inh set2: inhibitors of Schnurri-3 3'UTR reporter in osteoblasts; inhibition, % at 12.5 µM; Clone20 osteoblast Shn3 3'UTR firefly luciferase, 24 h; hit rate 0.52% among 360,000;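 active means mean inhibition of at least 75% with every replicate also reaching 75%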;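 further: 0% = median of neutral control wells and 100% = pilot-screen positive control compound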
LGR2 antag: Drosophila LGR2 receptor signaling inhibition; HEK293 LGR2, CRE-luciferase, bursicon-stimulated, 4 h; inhibition, % at 9.99 µM; hit rate 0.35% among 380,000;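 active means drop in luminescence signal, shown as inhibition above about 50% in the replicate tests, limit read from the data, passing the limit was not always enough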;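 further: agonist challenge used bursicon conditioned medium at about half maximal strength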
LMP1 NFkB inh: inhibitors of Epstein-Barr LMP1-induced NF-kappaB reporter; LMP1-induced NF-kappaB luciferase reporter cells, luminescence; inhibition, % at 12.5 µM; hit rate 0.69% among 350,000; AID 504558; in the data active means inhibition above about 41%;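 further: 0% = neutral control wells and 100% = reference inhibitor control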
PAX8 reporter: inhibitors of PAX8 transcriptional activity in RMG-I cells | AID 652154 | inhibition, % at 12.6 µM | RMG-I TPO-luciferase reporter, SteadyGlo, 24 h | hit rate 1.2% among 360,000;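 active means mean replicate inhibition at least 60% with every replicate also reaching 60%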;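 further: luciferase light reporting Pax8 driven TPO promoter activity; plate controls were median of neutral control wells for no effect and mitoxantrone controls for full effect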
EWS-Fli block: inhibitors of EWS/Fli oncoprotein transcriptional activity; A673 NR0B1-luciferase reporter, viability-normalised; inhibition, % at 12.6 µM; hit rate 0.67% among 350,000; AID 651661;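 active means mean inhibition of at least 50% after viability correction, with every replicate also passing that limit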;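 further: firefly luciferase signal divided by Alamar Blue viability fluorescence both relative to DMSO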
An asterisk follows results filed as active; ? = inconclusive; / = no result shown; ! = not active in a repeat.

SMILES	TRPM1 prom inh	Shn3 inh set2	LGR2 antag	LMP1 NFkB inh	PAX8 reporter	EWS-Fli block
C[C@@H]1CN([C@@H](C)CO)C(=O)c2cc(NC(=O)Nc3ccccc3)ccc2O[C@H]1CN(C)C(=O)Nc1ccc(C(F)(F)F)cc1	/	/	6	/	/	11
CC(C)(C)C1C/C(=C/c2ccccn2)C(=O)/C(=C/c2ccccn2)C1 (stereo unspecified)	102*	95*	/	86*	/	/
C[C@@H]1CCCCO[C@H](CN(C)C(=O)Nc2ccc(F)cc2)[C@@H](C)CN([C@@H](C)CO)C(=O)c2cc(NC(=O)c3ccncc3)ccc2O1	/	/	21	/	2	4
O=C(NCCc1ccccc1)c1ccc2c(c1)OCCO2	88*	84	102*	84*	/	90*
COc1ccc(C#Cc2cnc3c(c2)C(=O)N([C@@H](C)CO)C[C@H](C)[C@H](CN(C)C(=O)Nc2cccc(OC)c2)O3)cc1	/	/	-5	/	/	7
CCOC(=O)c1ccc(NC(=O)c2nc[nH]c2C(=O)NC)cc1	-18	-16	-16	3	-24	-3
C[C@H](CO)N1C[C@H](C)[C@H](CN(C)S(=O)(=O)c2ccc(Cl)cc2)Oc2ccc(NC(=O)CCC(F)(F)F)cc2CC1=O	/	/	24	/	34	59*
COCC(=O)N(C)C[C@H]1Oc2cc(C#Cc3ccccc3)ccc2S(=O)(=O)N([C@@H](C)CO)C[C@H]1C	/	/	1	/	/	-6
Cc1ccc(C(=O)N/C(=C\c2ccc(-c3ccccc3[N+](=O)[O-])o2)C(=O)NCCN(C)C)cc1	77*	-17	10	-2	17	22
CS(=O)(=O)N(CC(=O)Nc1ccc(F)cc1F)C1CCCCC1	9	4	28	82*	2	9
O=C1c2ccccc2-c2nccnc21	15	-7	/	-7	/	/
C[C@@H]1CCCCO[C@H](CN(C)S(=O)(=O)c2cccs2)[C@@H](C)CN([C@@H](C)CO)C(=O)c2cc(NC(=O)Nc3ccc(C(F)(F)F)cc3)ccc2O1	/	/	9	/	75*	15
Cc1[nH]n(-c2ccc(Cl)cc2)c(=O)c1C=NC12CN3CN(CN(C3)C1)C2	3	-37	7	2	81*	7
Cc1ccc(Nc2nc(-c3cccnc3)nc3ccccc23)cc1	8	19	12	6	29	58*
COc1ccc(S(=O)(=O)N(C)C[C@H]2Oc3ccc(NS(=O)(=O)c4ccc(C)cc4)cc3CC(=O)N([C@H](C)CO)C[C@@H]2C)cc1	/	/	12	/	-13	22
CCc1nc(Nc2ccc(OC)c(OC)c2)c2nnn(Cc3ccccc3Cl)c2n1	71*	85	/	27	/	/
CO[C@@H]1CN(C)C(=O)c2ccc(NC(=O)C3CC3)cc2OC[C@@H](C)N(C(=O)c2ccccc2F)C[C@H]1C	/	/	17	/	-7	3
Cc1cc(NCCCCCCCNc2cc(C)nc3cc([N+](=O)[O-])ccc23)c2ccc([N+](=O)[O-])cc2n1	?	86*	13	79*	33	36
C[C@H](CO)N1C[C@H](C)[C@@H](CN(C)Cc2ccc(Cl)c(Cl)c2)Oc2c(NC(=O)c3ccc(-c4nccs4)cc3)cccc2C1=O	/	/	24	/	/	9
Cc1cc(N=Cc2c(O)ccc3cc(Br)ccc23)no1	13	-4	17	56*	-1	1
C[C@@H]1CCCCO[C@H](CN(C)CC2CCCCC2)[C@H](C)CN([C@H](C)CO)C(=O)c2cc(NS(=O)(=O)c3ccc(Cl)cc3)ccc2O1	/	/	26	/	95*	63*
N#C/C(=C\c1ccc([N+](=O)[O-])o1)c1nc2ccccc2[nH]1	/	/	12	/	32	59*
CC(C)(C)S(=O)N1Cc2cc(C(=O)NCC(F)(F)F)nc(-c3cccc(-c4cccc(F)c4)c3)c2[C@@H]1CCO (stereo partly specified)	/	25	15	/	70*	20
CC(C)C[C@@H](CN1CCC[C@H]1CN1C(=O)C(=O)NC[C@@H]1Cc1ccc(O)cc1)N1C[C@H](Cc2ccccc2)N(CC2CCCCCC2)C(=O)C1=O	/	/	16	/	17	4
Cc1ccccc1-c1nc(CN2CCC(C(=O)NCCCN3CCCC(C)C3)CC2)c(C)o1 (stereo unspecified)	94*	20	-2	-15	13	/
SMILES	TRPM1 prom inh	Shn3 inh set2	LGR2 antag	LMP1 NFkB inh	PAX8 reporter	EWS-Fli block
Cc1ccc(-n2ncc3c(N4CCCC4)ncnc32)c(C)c1	-29	-84	/	-24	-109	/
COc1ccccc1C=NN=Cc1ccccc1O	-13	-24	-67	83*	-75	-25
CCOC(=O)C(C)(C)N(Cc1ccc(C)cc1)S(=O)(=O)c1ccc(Cl)c([N+](=O)[O-])c1	91*	4	/	1	-2	73*
C[C@@H]1CN([C@H](C)CO)C(=O)c2cc(NS(=O)(=O)c3ccc(Cl)cc3)ccc2O[C@@H](C)CCCCO[C@H]1CN(C)C(=O)C1CCCCC1	/	/	22	/	85*	8
C[C@H]1CCCCO[C@@H](CN(C)Cc2ccc(C(F)(F)F)cc2)[C@@H](C)CN([C@@H](C)CO)C(=O)c2cc(NS(C)(=O)=O)ccc2O1	/	/	17	/	2	10
O=C(Nc1cccc(Cl)c1)N[C@@H]1CC[C@@H](CCNC(=O)C2CC2)O[C@@H]1CO	/	/	-1	/	-11	-3
O=C(O)CSc1ncnc2sc3c(c12)CCCC3	3	-17	13	-1	12	0
CC(C)CC#Cc1ccc([C@H]2[C@@H](CO)N3C(=O)CN(C(=O)CN4CCOCC4)C[C@@H]23)cc1	/	/	2	/	/	0
COc1c(Cl)cc(Cl)cc1/C=C/C(=O)c1ccc(NC(=O)c2cccs2)cc1	68*	69	12	-47	81*	/
CO[C@H]1CN(C)C(=O)c2cc(NC(C)=O)ccc2OC[C@@H](C)N(C(=O)C2CCCCC2)C[C@H]1C	/	/	16	/	-10	-4
O=C(O)C1(Nc2ccccc2)CCCC1	3	7	-21	-5	-4	2
C[C@@H]1CCCCO[C@@H](CN(C)S(=O)(=O)c2cn(C)cn2)[C@@H](C)CN([C@H](C)CO)C(=O)c2cc(NC(=O)CCCN(C)C)ccc2O1	/	/	2	/	-12	-8
N#CCCn1cc(C(=O)Nc2ccccn2)c(-c2ccccc2)n1	0	7	-4	69*	-32	8
O=C(CCN1CCCCC1)NCC[C@H]1CC[C@H](NC(=O)C2CCOCC2)[C@@H](CO)O1	/	/	-13	/	-9	-2
COc1ccc(C(=O)C(CCCCC(CN(C)C)C(=O)c2ccc(OC)cc2)CN(C)C)cc1 (stereo unspecified)	51	-28	/	-30	/	/
CO[C@H]1CN(C)C(=O)c2cc(NC(=O)NC(C)C)ccc2OC[C@H](C)N(CC2CC2)C[C@@H]1C	/	/	-8	/	-14	-18
O=C(C=C(O)c1ccc(Cl)cc1)C(=O)NNC(=O)C(O)(c1ccccc1)c1ccccc1	7	98*	-4	-1	12	0

Screens as filed in PubChem BioAssay.
